# Laboratory results reported in PubChem BioAssay AID990 (National Center for Advancing Translational Sciences (NCATS), 2007).
# Active and inactive are the calls of the source.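 The calls were made as follows: active = compound that made reporter-free parental cells show up as glowing objects under laser imaging, so likely a fluorescent false positive; inactive = the rest.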
# Test: Parental Cell Counter Screen Assay for Epigenetic Modulators
# Settings: parental c127i cells, compound fluorescence imaging, 30 h
# Excerpt: NIH Molecular Libraries Screening Centers Network [MLSCN] NIH Chemical Genomics Center [NCGC] MLSCN Grant: 1 X01 MH079860-01 Assay Provider: Elisabeth D. Martinez, University of Texas SW Medical Center NCGC Assay Overview: This assay is a counter screen for the Locus Derepression (LDR) assay (PubChem AID 597). The LDR assay detects the derepression of a GFP reporter that is stably integrated in a region of the genome of murine c127i mammary cells that is presumably silenced. Compounds that cause derepression of the locus to express GFP are identified by enumerating GFP positive cells using a laser-scanning microplate cytometer. […] Compounds active in the parental c127i cells are likely fluorescent.
# NCGC Assay Protocol Summary: Two hundred and fifty cells in 5 uL per well were dispensed into black, clear-bottom 1536-well plates. Twenty-three nL compound was transferred to the assay plate and cells were incubated 30 hours at 37 C. Medium was removed, cells were washed two times with PBS, and fluorescent cells were enumerated as objects between the sizes of 20 to 120 um width and depth using a laser-scanning microplate imager (Acumen Explorer Ex3, TTP Labtech).
compound,measurement,value
CN1CSC(=S)N(C)C1,outcome,inactive
